# Source: PubChem BioAssay (National Center for Advancing Translational Sciences (NCATS))
# Sampled rows, rich in hits. Any-hit rate of the full collection: about 6.6%.
# TGFb inhibitor = qHTS for Inhibitors of TGF-b | HepG2 CAGA-GFP TGF-b/SMAD3 reporter, GFP fluorescence, 18 h; TGF-beta stimulated, 500 pg/mL final | Potency, µM (doses to about 46.1 µM), for inactives: top-dose activity, negative = inhibition, hits mostly inhibitors | hit rate 1.2% among 410,000; note: % is set by controls: 0 for no effect and ±100 for the full control effect; nearly all actives have a fitted effect of over 65% in size
#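 Inhibition of TGF-beta-driven CAGA-GFP reporter expression in HEPG2 cells is measured by cellular GFP fluorescence after 18 h stimulation with 500 pg/mL recombinant TGF-beta in 1% FBS medium at 37 degrees C.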
# KB-3-1 tox = qHTS assay for MDR1-selective chemotherapeutics: Primary screen using the parental adenocarcinoma cell KB-3-1. KB-3-1 viability, CellTiter-Glo ATP luminescence, 72 h. Potency, µM (top dose mostly 46.1 µM), most hits filed as cytotoxic. hit rate 1.4% among 400,000; note: % is set by controls: 0 for no effect and ±100 for the full control effect; nearly all actives have a fitted effect of over 60% in size
#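 Parental KB-3-1 adenocarcinoma cells in phenol-red-free DMEM with 10% FBS were pin-treated with compounds at several concentrations, incubated 72 h at 37 °C, and viability read by CellTiter-Glo luminescence; concentration-effect curves were fitted after normalization.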
# KB-V1 cytotox = qHTS assay for MDR1-selective chemotherapeutics: Primary screen using the drug-selected MDR subline cells KB-V1. KB-V1 MDR cells viability, CellTiter-Glo, 72 h. Potency, µM (series often up to 46.1 µM), most hits filed as cytotoxic. hit rate 3.4% among 400,000; note: % is set by controls: 0 for no effect and ±100 for the full control effect; nearly all actives have a fitted effect of over 60% in size
#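 qHTS viability screen in drug-selected KB-V1 MDR cells: 72 h compound treatment at 37 degrees C, ATP luminescence end point.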
# HepG2 tox = qHTS for Inhibitors of TGF-b: Cytotox Counterscreen; HepG2 CAGA-GFP viability, ATP luminescence, 18 h; Potency, µM (titrated, usually from 46.1 µM), inactives show at the top dose activity change, negative = cytotoxicity, usual class: cytotoxic; hit rate 0.76% among 410,000
#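 HepG2 CAGA-GFP cells (1000/well, DMEM with 1% FBS) received compound, then TGF-beta at 500 pg/mL final, and were incubated 18 hours at 37 degrees C. Viability was read by CellTiter-Glo luminescence. Media-only wells were set as complete cell-killing and DMSO as no toxicity.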
# HT1080 IDH1KD tx = qHTS for induction of synthetic lethality in tumor cells producing 2HG: qHTS for the HT-1080-IDH1KD cell line | HT-1080 IDH1 knockdown viability, ATP luminescence, 48 h | Potency, µM (top dose mostly 46.1 µM), for the others: at the top dose activity, negative = toxicity, hits mostly cytotoxic | hit rate 2% among 360,000 | AID 686971, 2013;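 note: 0% = DMSO wells and -100% = cell-free medium wells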
#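 Luminescent ATP read-out (CellTiter-Glo, 10 min at room temperature) after 48 h compound exposure at 37 °C gave viability of IDH1-knockdown HT-1080 cells. Activity was normalised to DMSO and cell-free wells, then fitted as concentration-response curves.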
# HT1080-NT tox = qHTS for induction of synthetic lethality in tumor cells producing 2HG: qHTS for the HT-1080-NT fibrosarcoma cell line; Potency, µM (highest dose often 46.1 µM), for inactives: top-dose activity, negative = less viability, actives largely listed as cytotoxic; hit rate 1.6% among 360,000; HT-1080-NT fibrosarcoma viability, CellTiter-Glo ATP luminescence, 48 h; AID 686970, 2013;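 note: NT is the 2HG producing partner of a matched IDH1 knockdown line; 0% = DMSO-treated cells and -100% = media-only wells without cells; nearly all actives have a fitted effect of over 55% in size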
#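 Compounds were tested in concentration-response format on HT-1080-NT cells for 48 hours at 37 degrees C. Cell viability came from CellTiter-Glo luminescence; curves were classified by r2, response magnitude and activity.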
# An asterisk follows results filed as active; i = inactive; ? = inconclusive; · = no result shown; ! = a repeat was not active. Calls come from the whole dose curve; as a rule, active = well fitted curve in the direction sought with a large enough effect; inconclusive = small, poorly fitted or top-dose-only effect, or another doubt; inactive = no such curve, though single readings can be large; an effect the other way counts as inactive or inconclusive. Potency is the fitted concentration of half-maximal effect.
SMILES,TGFb inhibitor,KB-3-1 tox,KB-V1 cytotox,HepG2 tox,HT1080 IDH1KD tx,HT1080-NT tox
O=C(Nc1ccc2c(c1)OCCO2)c1ccccc1,6%,i,i,-26%,-5%,-7%
CCCC(=O)NC(c1ccco1)c1cc(Cl)c2cccnc2c1O (configuration not stated),-3%,i,?,-17%,10µM*,?
FC(F)(F)c1cccc(Nc2c3c(nc4ccc(Cl)cc24)CCC3)c1,18µM*,·,·,-75%,·,·
CCOc1nc(C#N)nc(N2CCOCC2)n1,?,i,i,-11%,·,·
Cc1noc(C)c1CSCC(=O)N1CCN(c2ccc(F)cc2)CC1,-11%,?,2.9µM*,-7%,-13%,2%
CCCN1CCN(c2ncc3c(n2)CCN(Cc2ccc(OC)c(OC)c2OC)C3)CC1,-13%,i,i,-2%,·,·
O=C(NC(=S)N1CCN(c2ccc(C(F)(F)F)cc2[N+](=O)[O-])CC1)c1cccs1,?,i,15µM*,-8%,-20%,-5%
O=C(/C(=C/O)N=Nc1ccccc1Cl)c1ccccc1,?,i,i,-32%,15µM*,13µM*
O=C(Nc1nnc(-c2ccccc2Cl)o1)c1ccco1,17%,i,16µM*,-6%,?,8.9µM*
O=C(CSCn1nnc2c(=O)[nH]c(Cc3ccc(F)cc3)nc21)Nc1cccc(C(F)(F)F)c1,?,i,i,-7%,·,·
C[n+]1c2n(c3ccccc31)N=C(c1ccc(Br)cc1)CS2,-19%,?,i,-33%,13µM*,?
CCn1c(C(=O)OC)cc2c1ccn2-c1ccc(F)cc1,11%,i,i,13µM*,?,5%
Cc1cc(C)cc(NC(=O)Cn2nnc(C(=O)NCc3ccc4c(c3)OCO4)c2N)c1,1%,i,i,2%,?,18µM*
Cc1ccc(OCC(=O)OCc2cc(=O)n3ccsc3n2)cc1C,-18%,i,i,0%,·,·
O=C1C=CCC(/C=C/c2ccccc2)O1 (configuration not stated),?,?,?,13µM*,?,?
CCCCN(C)CCCNC(=O)Cn1ncc2c3ccccc3n(Cc3ccccc3F)c2c1=O,4%,?,i,-2%,·,·
COc1ccc(Cl)cc1NC(=O)Cn1cc(C(=O)c2ccncc2)c(=O)c2cc(C)ccc21,13%,·,·,-23%,·,·
O=C1c2ccccc2NC(c2ccc(-c3cccc([N+](=O)[O-])c3)o2)N1O (configuration not stated),-24%,?,2.3µM*,-3%,?,-19%
C=CCNC(=S)NNC(=O)c1cccn(Cc2ccc(Cl)c(Cl)c2)c1=O,-6%,?,16µM*,-24%,?,?
Cc1sc(NC(=O)CSc2ncn(-c3ccccc3)n2)nc1-c1ccccc1,-17%,?,23µM*,2%,-5%,9%
Cc1ccccc1CN1N=C(/C=C/c2ccccc2)CCC1=O,5%,i,?,-28%,0%,0%
O=C(Nc1cc(C(F)(F)F)ccc1N1CCOCC1)c1ccncc1,4%,i,i,-21%,-1%,3%
Clc1cccc(-n2ncc3c(Nc4ccc5c(c4)OCCO5)ncnc32)c1,20%,i,i,-5%,·,·
COc1ccccc1NC(=O)c1c(N=Cc2c(O)ccc3ccccc23)cnn1C,-15%,21µM*,?,-13%,5.8µM*,8.2µM*
COc1ccc(N(C2=NCCCS2)S(=O)(=O)c2ccc(C(C)(C)C)cc2)cc1,-4%,i,i,-1%,2%,-10%
SMILES,TGFb inhibitor,KB-3-1 tox,KB-V1 cytotox,HepG2 tox,HT1080 IDH1KD tx,HT1080-NT tox
Cc1nc(-c2ccc(C(=O)Nc3ccccc3F)cc2)cs1,3%,?,12µM*,-61%,21µM*,12µM*
Cc1ccc(-c2cc(C(F)F)nc(S(C)(=O)=O)n2)cc1,?,?,?,-188%,21µM*,23µM*
CC1(C)CC[C@]2(C(=O)O)CC[C@]3(C)C(=CC[C@@H]4[C@@]5(C)CC[C@H](O[C@@H]6O[C@H](C(=O)O)[C@@H](O)[C@H](O[C@@H]7OC[C@H](O)[C@H](O)[C@H]7O)[C@H]6O)C(C)(C)[C@@H]5CC[C@]43C)[C@@H]2C1,3.2µM*,i,i,3.5µM*,?,18µM*
COc1cc(OC)c(CN2CCN(c3ccc(F)cc3)CC2)cc1Br,-11%,i,16µM*,-25%,?,?
CCOc1ccccc1NC(=O)c1nc(S(=O)(=O)Cc2ccccc2F)ncc1Cl,?,i,i,-18%,·,·
CCc1ccc(C(=O)Nc2ccc(OC)c(S(=O)(=O)N3CCOCC3)c2)cc1,-3%,i,9.2µM*,-1%,-13%,-14%
CNc1nc2ccccc2n1/N=C/c1cccc(OC)c1OC,3%,i,8.2µM*,-25%,-28%,-1%
CCOc1ccc(C(=O)NC2CC(=O)N(c3ccc(C)cc3)C2)cc1OCC (configuration not stated),-2%,·,·,1%,·,·
CC(C)N1CC2=C(OC(N)=C(C#N)C2c2cccnc2)/C(=C/c2cccnc2)C1 (configuration not stated),-3%,i,i,-19%,13%,13%
O=C(CSc1nccn(-c2ccc(Br)cc2)c1=O)NCc1ccccc1,0%,i,13µM*,-8%,-5%,0%
